What all share (test): protein-binding microarray (PBM); PBM: ~300 nM protein, 6 mM HEPES pH 7.8, 80 mM KCl, 0.5 mM EDTA, 0.5 mM EGTA, 6% glycerol, 35 ng/ul poly-dIdC, 1% milk, 1 h, room temperature; Ap Aiptasia and Nv Nematostella (sea anemones) / Co Capsaspora / Aq Amphimedon (sponge) / Dm Drosophila / Hu human; RHD is the Rel homology domain; high values mean tight binding
Holding throughout (details): dsDNA, one strand shown

Experiment [1] deals with T1, GST-Ap-NF-kB RHD (Exaiptasia pallida (Aiptasia), UniProt A0A913YAJ5 2-422).
T1 sequence: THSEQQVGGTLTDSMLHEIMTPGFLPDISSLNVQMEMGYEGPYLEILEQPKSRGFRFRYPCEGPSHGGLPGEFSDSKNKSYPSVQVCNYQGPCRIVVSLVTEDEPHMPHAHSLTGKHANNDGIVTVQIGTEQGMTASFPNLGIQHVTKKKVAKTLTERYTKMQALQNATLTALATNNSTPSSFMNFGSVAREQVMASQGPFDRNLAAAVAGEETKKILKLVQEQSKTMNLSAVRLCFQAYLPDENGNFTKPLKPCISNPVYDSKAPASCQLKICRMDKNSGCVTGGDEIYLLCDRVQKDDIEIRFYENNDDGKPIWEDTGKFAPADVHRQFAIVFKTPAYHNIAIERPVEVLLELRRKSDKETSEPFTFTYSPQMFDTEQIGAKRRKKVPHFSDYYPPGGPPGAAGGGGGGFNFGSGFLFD

Experiment [2] deals with T2, GST-Nv-NF-kB (Cys allele) (Nematostella vectensis, UniProt E5G601 2-411).
T2 sequence: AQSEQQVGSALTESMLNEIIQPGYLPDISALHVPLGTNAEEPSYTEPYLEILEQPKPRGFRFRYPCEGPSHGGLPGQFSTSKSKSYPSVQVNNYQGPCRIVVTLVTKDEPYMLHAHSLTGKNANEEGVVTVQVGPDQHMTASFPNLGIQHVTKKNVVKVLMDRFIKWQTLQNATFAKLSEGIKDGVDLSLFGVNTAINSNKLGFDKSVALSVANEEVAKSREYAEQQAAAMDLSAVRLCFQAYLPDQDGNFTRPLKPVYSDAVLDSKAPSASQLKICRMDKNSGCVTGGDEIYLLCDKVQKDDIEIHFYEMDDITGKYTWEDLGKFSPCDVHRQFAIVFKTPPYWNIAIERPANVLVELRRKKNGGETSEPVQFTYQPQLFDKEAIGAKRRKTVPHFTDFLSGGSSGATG

The target in experiment [3] is T3, GST-Nv-NF-kB (Ser allele) (Nematostella vectensis, UniProt A7UNT2 2-411).
T3 sequence: T2 sequence with Q21R, C66S, S207N, E215Q, V217A, E225K, A268E, D399E

Experiment [4] has as its target T4, GST-Co-NF-kB (Capsaspora owczarzaki, UniProt F1ARL5 200-546).
T4 sequence: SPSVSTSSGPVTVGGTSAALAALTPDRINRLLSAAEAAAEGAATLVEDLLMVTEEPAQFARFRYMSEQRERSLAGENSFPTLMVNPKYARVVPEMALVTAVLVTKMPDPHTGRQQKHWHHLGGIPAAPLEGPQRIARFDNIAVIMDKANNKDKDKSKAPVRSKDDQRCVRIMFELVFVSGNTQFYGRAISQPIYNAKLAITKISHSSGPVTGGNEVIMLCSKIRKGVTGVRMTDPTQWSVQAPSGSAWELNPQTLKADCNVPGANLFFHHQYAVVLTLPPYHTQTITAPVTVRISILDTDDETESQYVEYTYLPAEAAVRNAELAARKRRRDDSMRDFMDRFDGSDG

Experiment [5] addresses T5, GST-Aq-NF-kB (Amphimedon queenslandica, UniProt A9Y5G7 2-389).
T5 sequence: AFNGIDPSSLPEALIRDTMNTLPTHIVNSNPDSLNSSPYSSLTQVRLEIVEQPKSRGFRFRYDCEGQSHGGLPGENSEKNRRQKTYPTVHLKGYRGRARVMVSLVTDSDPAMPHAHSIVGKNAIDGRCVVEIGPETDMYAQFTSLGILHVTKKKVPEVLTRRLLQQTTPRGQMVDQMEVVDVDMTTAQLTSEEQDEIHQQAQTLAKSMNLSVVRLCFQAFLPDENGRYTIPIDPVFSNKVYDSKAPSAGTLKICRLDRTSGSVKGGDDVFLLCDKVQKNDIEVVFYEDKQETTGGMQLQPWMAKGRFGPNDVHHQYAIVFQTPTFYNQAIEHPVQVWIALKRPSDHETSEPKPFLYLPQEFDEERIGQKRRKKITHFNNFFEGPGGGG

Experiment [6] concerns the target GST-Hu-p50 (Homo sapiens, UniProt P19838 7-356).
Experiment [7] concerns the target T6, GST-Dm-Relish (Drosophila melanogaster, UniProt Q94527 99-473).
T6 sequence: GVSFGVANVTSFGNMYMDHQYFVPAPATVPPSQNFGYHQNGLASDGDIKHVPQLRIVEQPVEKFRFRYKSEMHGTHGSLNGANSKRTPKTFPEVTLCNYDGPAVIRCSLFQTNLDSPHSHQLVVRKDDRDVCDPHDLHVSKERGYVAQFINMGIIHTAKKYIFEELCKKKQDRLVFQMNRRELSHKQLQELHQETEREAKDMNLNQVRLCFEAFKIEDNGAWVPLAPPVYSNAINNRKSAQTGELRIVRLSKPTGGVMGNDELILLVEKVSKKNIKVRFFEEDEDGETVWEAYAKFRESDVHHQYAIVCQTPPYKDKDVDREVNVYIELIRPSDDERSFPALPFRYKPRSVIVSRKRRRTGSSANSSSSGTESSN

Substitutions are numbered along the chain they refer to.

GST-Hu-p50, sequence (P19838 7-356): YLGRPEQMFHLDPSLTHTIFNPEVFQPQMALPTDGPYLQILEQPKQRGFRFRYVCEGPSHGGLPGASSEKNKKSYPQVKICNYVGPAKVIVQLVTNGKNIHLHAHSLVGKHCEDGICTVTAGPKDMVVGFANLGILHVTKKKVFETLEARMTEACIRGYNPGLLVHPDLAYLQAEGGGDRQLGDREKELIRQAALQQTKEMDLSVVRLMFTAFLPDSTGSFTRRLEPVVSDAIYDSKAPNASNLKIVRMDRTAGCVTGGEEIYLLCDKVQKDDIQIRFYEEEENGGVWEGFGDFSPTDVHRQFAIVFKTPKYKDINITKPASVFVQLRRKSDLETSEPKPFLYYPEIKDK

“CCGATTAACATCATGGGGAGGAATGATGTTAATCGGGTCTTGATTCGCTTGACGCTGCTG”: the binding signal in experiment [1] turned out to be 3.58 z-score; in experiment [2] it was 3.68 z-score; in experiment [3], 4.26 z-score; in experiment [4] it was 6.46 z-score; in experiment [5], 2.28 z-score; in experiment [6] it was 2.59 z-score.

Consider “CCGATTAACATCAGAGTGGGAAATGATGTTAATCGGGTCTTGATTCGCTTGACGCTGCTG”, for which the binding signal in experiment [1] was determined as 1 z-score; in experiment [2], 2.45 z-score; in experiment [3] it was 1.89 z-score; in experiment [4], 2.83 z-score; in experiment [5], 1.64 z-score; in experiment [6], 2.27 z-score.

Consider “CCGATTAACATCAGTCCCACAGATGATGTTAATCGGGTCTTGATTCGCTTGACGCTGCTG”, for which the binding signal in experiment [1] came to 1.45 z-score; in experiment [2] it was 1.55 z-score; in experiment [5], 1.95 z-score; in experiment [6], 2.52 z-score.

“CCGATTAACATCATGTTAGGGAATGATGTTAATCGGGTCTTGATTCGCTTGACGCTGCTG”: the binding signal in experiment [1] was 1.38 z-score; in experiment [2] it was 3.63 z-score; in experiment [3], 2.76 z-score; in experiment [4], 1.51 z-score; in experiment [5], 4.43 z-score; in experiment [6], 2.03 z-score.

“CCGATTAACATCAGGGGAGACAATGATGTTAATCGGGTCTTGATTCGCTTGACGCTGCTG”: the binding signal in experiment [1] is 3.1 z-score; in experiment [2], 3.18 z-score; in experiment [3], 4.37 z-score; in experiment [4] it was 4.18 z-score; in experiment [5], 2.2 z-score; in experiment [6], 2.14 z-score.

Consider “CCGATTAACATCAAACTGGGAAATGATGTTAATCGGGTCTTGATTCGCTTGACGCTGCTG”, for which the binding signal in experiment [1] was 1.13 z-score; in experiment [2] it was 2.35 z-score; in experiment [3], 1.79 z-score; in experiment [4], 2.64 z-score; in experiment [5], 1.06 z-score; in experiment [6] it was 1.62 z-score.

With “CCGATTAACATCAGGGAATTGGATGATGTTAATCGGGTCTTGATTCGCTTGACGCTGCTG”, the binding signal stood at 2.15 z-score in experiment [1]; 3.52 z-score in experiment [2]; 3.84 z-score in experiment [3]; 1.88 z-score in experiment [4]; 2.8 z-score in experiment [5]; 1.84 z-score in experiment [6].

Turning to “CCGATTAACATCAGGGGAGTGGATGATGTTAATCGGGTCTTGATTCGCTTGACGCTGCTG”, the binding signal in experiment [1] was found to be 3.01 z-score; in experiment [2], 2.86 z-score; in experiment [3], 3.98 z-score; in experiment [4], 1.84 z-score; in experiment [5], 2.85 z-score; in experiment [6], 2.9 z-score.

As to “CCGATTAACATCATATTTTCCCATGATGTTAATCGGGTCTTGATTCGCTTGACGCTGCTG”, the binding signal in experiment [1] was determined as 2.18 z-score; in experiment [2], 4.42 z-score; in experiment [3] it was 5.61 z-score; in experiment [4] it was 4.34 z-score; in experiment [5], 2.52 z-score; in experiment [6] it was 4.15 z-score.

With “CCGATTAACATCAGCTAGTCCCTTGATGTTAATCGGGTCTTGATTCGCTTGACGCTGCTG”, the binding signal came to 3.99 z-score in experiment [1]; 3.63 z-score in experiment [2]; 2.09 z-score in experiment [3]; 3.06 z-score in experiment [5]; 2.73 z-score in experiment [6].

Consider “CCGATTAACATCAGGGGGAGGTATGATGTTAATCGGGTCTTGATTCGCTTGACGCTGCTG”, for which the binding signal amounted to 4.66 z-score in experiment [1]; 4.16 z-score in experiment [2]; 5.35 z-score in experiment [3]; 6.26 z-score in experiment [4]; 2.41 z-score in experiment [7]; 3.87 z-score in experiment [5]. Besides, in experiment [6], the binding signal was determined as 4.35 z-score.

For the sequence “CCGATTAACATCAGGGGAACGGATGATGTTAATCGGGTCTTGATTCGCTTGACGCTGCTG”, the binding signal in experiment [1] came to 4.83 z-score; in experiment [2], 5.28 z-score; in experiment [3], 6.1 z-score; in experiment [4], 4.35 z-score; in experiment [7], 1.58 z-score; in experiment [5] it was 3.47 z-score. In addition, the binding signal in experiment [6] turned out to be 3.91 z-score.

Turning to “CCGATTAACATCAGGGTTTCCCATGATGTTAATCGGGTCTTGATTCGCTTGACGCTGCTG”, the binding signal in experiment [1] was found to be 3.12 z-score; in experiment [2] it was 3.27 z-score; in experiment [3], 2.81 z-score; in experiment [4], 2.84 z-score; in experiment [7] it was 8.13 z-score; in experiment [5] it was 4.6 z-score. In experiment [6], this sequence yielded a binding signal of 2.14 z-score.

Consider “CCGATTAACATCAGTATGGGAAATGATGTTAATCGGGTCTTGATTCGCTTGACGCTGCTG”, for which the binding signal in experiment [1] was 1.32 z-score; in experiment [2], 2.39 z-score; in experiment [3], 2.22 z-score; in experiment [4], 2.14 z-score; in experiment [5] it was 1.79 z-score; in experiment [6], 1.28 z-score.

For the sequence “CCGATTAACATCAAATCTCCCCCTGATGTTAATCGGGTCTTGATTCGCTTGACGCTGCTG”, the binding signal in experiment [1] was 8.37 z-score; in experiment [2], 6.08 z-score; in experiment [3], 9.76 z-score; in experiment [4], 10.1 z-score; in experiment [7], 4.14 z-score; in experiment [5], 6.11 z-score. In experiment [6], this sequence came in with a binding signal of 7.19 z-score.

On to “CCGATTAACATCAGGGAAACAAATGATGTTAATCGGGTCTTGATTCGCTTGACGCTGCTG”, for which the binding signal in experiment [1] worked out at 1.7 z-score; in experiment [2], 3.05 z-score; in experiment [3], 3.17 z-score; in experiment [4] it was 4.61 z-score; in experiment [5], 3.12 z-score; in experiment [6], 1.97 z-score.

On to “CCGATTAACATCAGGGGGGTGAATGATGTTAATCGGGTCTTGATTCGCTTGACGCTGCTG”, for which the binding signal in experiment [1] came out at 3.76 z-score; in experiment [2] it was 4.08 z-score; in experiment [3], 4.43 z-score; in experiment [4] it was 5.24 z-score; in experiment [7], 4.14 z-score; in experiment [5], 4.32 z-score. Also, the binding signal in experiment [6] was determined as 4.12 z-score.

On to “CCGATTAACATCAGGCTATTCCCTGATGTTAATCGGGTCTTGATTCGCTTGACGCTGCTG”, for which the binding signal was determined as 1.73 z-score in experiment [1]; 2.68 z-score in experiment [2]; 1.67 z-score in experiment [3]; 1.6 z-score in experiment [4]; 3.74 z-score in experiment [5]; 1.4 z-score in experiment [6].

For the sequence “CCGATTAACATCAGGGGGCTATATGATGTTAATCGGGTCTTGATTCGCTTGACGCTGCTG”, the binding signal in experiment [1] was found to be 3.62 z-score; in experiment [2] it was 3.23 z-score; in experiment [3] it was 2.2 z-score; in experiment [4], 1.85 z-score; in experiment [7], 2.75 z-score; in experiment [5] it was 3.69 z-score. In experiment [6], this sequence displayed a binding signal of 3.35 z-score.

As for “CCGATTAACATCATGTACGGGAATGATGTTAATCGGGTCTTGATTCGCTTGACGCTGCTG”, the binding signal in experiment [1] was 1.13 z-score; in experiment [2], 2 z-score; in experiment [3] it was 1.46 z-score; in experiment [4] it was 2.7 z-score; in experiment [5], 3.27 z-score; in experiment [6], 1.26 z-score.

On to “CCGATTAACATCAAGTACGGGAATGATGTTAATCGGGTCTTGATTCGCTTGACGCTGCTG”, for which the binding signal in experiment [1] is 1.11 z-score; in experiment [2] it was 2.04 z-score; in experiment [3], 1.41 z-score; in experiment [4], 2.85 z-score; in experiment [5], 3.24 z-score; in experiment [6] it was 1.22 z-score.

Values taken from PMC5700166.
